Compounds with a hit are over-represented: about 2.4% of the library has one in this group of screens.
WRN helicase inh = inhibitors of human WRN helicase; 0.46% of 360,000 active; Q14191; WRN helicase unwinding, fluorescent forked duplex, kinetic; Potency, µM (titrated, usually from 114 µM), inactives show at the top dose activity change, negative = inhibition, usual class: inhibitors; also: % is scaled to controls: 0 for no effect and ±100 for the full control effect; nearly all actives have a fitted effect of over 55% in size
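Kinetic fluorescence helicase assay: unwinding of a quenched forked DNA duplex (100 nM final) with 2 mM ATP final raises red fluorescence (525/598 nm). Compounds sat 15 min at room temperature with 20 nM WRN beforehand.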
Pol kappa inh-1 = blocks human DNA polymerase kappa activity. purified Pol kappa, fluorescent DNA synthesis assay, 10 min. 0.53% of 400,000 active. Q9UBT6. Potency, µM (titrated, usually from 107 µM), without a hit: top-dose activity, negative = inhibition, most hits filed as inhibitors. AID 588579; also: % is scaled to controls: 0 for no effect and ±100 for the full control effect
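Enzyme at 10 nM met test compounds for 15 min at room temperature. Substrate addition (50 nM final) began the reaction, which was monitored by fluorescence at 0 and 10 min.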
Pol eta inh-1 = inhibitors of human DNA polymerase eta | recombinant Pol eta, fluorescent DNA replication assay | Potency, µM (top dose mostly 114 µM), for the others: at the top dose activity change, negative = inhibition, usual class: inhibitors | 1.2% of 390,000 active | AID 588591; also: % is scaled to controls: 0 for no effect and ±100 for the full control effect
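Pol eta at 10 nM preincubated with compounds 15 min at room temperature; reaction started with fluorescent substrate (50 nM final) and read kinetically at 0 and 10 min.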
Pol beta inh = DNA polymerase beta (human) inhibition; P06746; Pol beta primer extension/strand displacement, fluorescence kinetic; Potency, µM (highest dose often 114 µM), for the others: at the top dose activity change, negative = inhibition, hits mostly inhibitors; 1.3% of 340,000 active; also: % is scaled to controls: 0 for no effect and ±100 for the full control effect
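Reaction started by 50 nM substrate onto compound-treated Pol beta (10 nM, 15 min preincubation, room temperature); plates read at 0 min and 10 min. Normalized concentration-effect data fitted by four-parameter Hill equation.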
Pol iota inh = DNA polymerase iota (human) inhibition | Potency, µM (doses to about 115 µM), for the others: top-dose activity, negative = inhibition, actives largely listed as inhibitors | AID 588590 | Q9UNA4 | Pol iota fluorescent replication assay, 10 min | 1% of 390,000 active
Target sequence (Q9UNA4 whole entry, looked up): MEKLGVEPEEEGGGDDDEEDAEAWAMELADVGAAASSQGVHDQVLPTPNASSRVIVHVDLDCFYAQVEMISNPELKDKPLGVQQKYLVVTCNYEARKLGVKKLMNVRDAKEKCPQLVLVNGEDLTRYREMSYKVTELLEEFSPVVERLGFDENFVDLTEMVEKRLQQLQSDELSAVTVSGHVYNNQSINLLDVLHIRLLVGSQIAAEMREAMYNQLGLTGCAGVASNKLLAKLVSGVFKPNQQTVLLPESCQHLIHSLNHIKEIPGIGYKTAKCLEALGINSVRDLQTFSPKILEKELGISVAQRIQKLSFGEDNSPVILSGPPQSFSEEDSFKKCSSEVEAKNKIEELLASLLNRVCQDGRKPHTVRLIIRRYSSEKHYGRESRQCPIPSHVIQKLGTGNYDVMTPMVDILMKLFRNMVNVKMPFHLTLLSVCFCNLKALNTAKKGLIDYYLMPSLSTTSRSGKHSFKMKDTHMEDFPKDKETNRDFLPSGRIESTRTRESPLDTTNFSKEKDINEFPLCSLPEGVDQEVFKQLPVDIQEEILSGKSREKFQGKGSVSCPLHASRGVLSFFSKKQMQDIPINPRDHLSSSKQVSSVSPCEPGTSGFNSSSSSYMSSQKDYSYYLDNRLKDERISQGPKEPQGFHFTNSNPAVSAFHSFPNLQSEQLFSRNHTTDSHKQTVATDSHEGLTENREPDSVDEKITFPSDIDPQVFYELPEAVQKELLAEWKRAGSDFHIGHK
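Pol iota at 10 nM preincubated 15 min with compounds at room temperature; reaction started with fluorescent substrate, 50 nM final. Fluorescence read kinetically at 0 and 10 min; buffer-only wells as negative control.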
FEN1 inh = human FEN1 inhibition | Recombinant FEN1 flap cleavage, fluorescence, 15 min | Potency, µM (series often up to 114 µM), for the others: top-dose activity change, negative = inhibition, hits mostly inhibitors | 0.35% of 390,000 active; also: % is scaled to controls: 0 for no effect and ±100 for the full control effect; nearly all actives have a fitted effect of over 65% in size
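FEN1 at 10 nM, compound pretreatment for 15 min (room temperature), 50 nM final substrate to initiate; endpoint reads at 0 and 15 min; DMSO-only plates used as vehicle background.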
TbPGK inh = blocks T. brucei phosphoglycerate kinase; shares compounds with Pol kappa inh-1; Potency, µM (series often up to 57.5 µM), without a hit: at the highest dose activity change, negative = inhibition, usual class: inhibitors; TbPGK coupled GAPDH assay, Kinase-Glo luminescence; 79% of 500 active; also: % is scaled to controls: 0 for no effect and ±100 for the full control effect; nearly all actives have a fitted effect of over 65% in size
POLI cherry-pick = Confirm cherry-picked inhibitors of human polymerase iota; shares compounds with Pol kappa inh-1; Pol iota primer extension, TAMRA/BHQ fluorescence; Potency, µM, actives largely listed as inhibitors; 77% of 1,500 active
Pol kappa inh-2 = confirmation of human DNA polymerase kappa inhibitors. purified Pol-kappa, fluorescent strand-displacement substrate. shares compounds with Pol eta inh-1. AID 720501. 76% of 920 active. Potency, µM, hits mostly inhibitors
Pol eta inh-2 = Pol eta (human) inhibition, cherry-pick confirmation; AID 720502; 64% of 2,600 active; Pol eta primer extension, TAMRA/BHQ fluorescence, 10 min; Potency, µM, usual class: inhibitors; shares compounds with Pol eta inh-1
* marks the source's active call; other numbers are inactive results; ? = inconclusive; . = no result shown; [ ] = another dose, or the depositor's remark. Calls follow the shape of the dose curve; as a rule, active = well fitted curve in the direction sought with a large enough effect; inconclusive = small, poorly fitted or top-dose-only effect, or another doubt; inactive = no such curve, though single readings can be large; an effect the other way counts as inactive or inconclusive. Potency is read from the fitted curve at half-maximal effect.

SMILES | WRN helicase inh | Pol kappa inh-1 | Pol eta inh-1 | Pol beta inh | Pol iota inh | FEN1 inh | POLI cherry-pick | Pol eta inh-2 | others
CC(=O)Nc1ccc(N=Cc2c(O)c(C(=O)Nc3ccccc3)cc3ccccc23)cc1 | -28%[11.6 µM] | 5% | ? | ? | 7% | -6% | 30* | 76* | Pol kappa inh-2=75*
Cc1c(C(=O)N2CCN(C)CC2)oc2ccc(Br)cc12 | -5% | -5% | -6% | 16% | -15% | -8% | . | .
Cc1nnc(N2C(=O)c3oc4ccccc4c(=O)c3C2c2ccco2)s1 (centres undefined) | ? | ? | ? | 20µM* | ? | -26% | ? | ?
O=C(COC(=O)c1c2c(nc3ccccc13)/C(=C\c1ccco1)CC2)NC1CCCC1 | 45µM* | 22µM* | 3.5µM* | . | 6.3µM* | ? | 19* | 27* | Pol kappa inh-2=12*
O=C(Nc1ccc(OC(F)(F)F)cc1)C(NS(=O)(=O)c1cccc2nsnc12)c1ccccc1 (centres undefined) | . | 0% | -1% | 26% | ? | ? | . | .
O=C(/C=C/c1ccco1)N1CCN(S(=O)(=O)c2ccccc2)CC1 | -32% | ? | 18µM* | . | 50µM* | 11% | . | ? | TbPGK inh=9.2µM*;Pol kappa inh-2=?
CCOc1ccc(NC(=O)CN(C)C(=O)c2cc(-c3ccco3)nc3ccccc23)cc1OCC | -4% | 0% | -9% | . | 24% | -14% | . | .
Cc1c(CC(=O)N2CCCCC2)c(=O)oc2cc3occ(C(C)(C)C)c3cc12 | . | -13% | -15% | -8% | 0% | -9% | . | .
O=C(O)/C(=C\c1ccc(Cl)c([N+](=O)[O-])c1)c1ccc(S(=O)(=O)N2CCCC2)s1 | -4%[11.6 µM] | ? | 22µM* | . | 40µM* | -18% | ? | ? | Pol kappa inh-2=?
COc1ccc(-c2cc(C(F)(F)F)c3c(n2)sc2c(O)cc(=O)[nH]c23)c(OC)c1 | ? | 20µM* | 13µM* | 56µM* | ? | ? | 67* | 67*
CCC(C(=O)OCc1cc(=O)n2nc(C)sc2n1)c1ccccc1 (centres undefined) | . | -3% | -7% | 6% | -18% | 5% | . | .
Cc1ccc(C(=O)N2CCc3cc(CNC(=O)CSc4ccccc4)ccc32)cc1 | . | -11%[60.1 µM] | -7% | -14% | 2% | -15% | . | .
CCOC(=O)c1cnc2ccc(OC(F)(F)F)cc2c1Nc1ccccc1C(=O)O | . | 2% | -14% | 21% | 1% | -6% | . | . | TbPGK inh=-17%
CCOC(=O)c1sc(N/N=C/c2ccccc2)nc1C | ? | -2% | -21% | 30% | 29% | 8% | . | .
COc1ccc2c(CC(=O)Nc3ccccc3OC)coc2c1 | -4% | 2% | -14% | 2% | 12% | -5% | . | .
O=C(CCN1C(=O)/C(=C\c2ccco2)SC1=S)Nc1ccc(C(=O)O)c(O)c1 | 50µM* | 20µM* | 8.9µM* | 100µM* | -93% | 18µM* | 19* | 5.4* | Pol kappa inh-2=4.7*
CC1(C)CCC(c2ccc(Cl)cc2)=C(CN2CCN(c3ccc(C(=O)NS(=O)(=O)c4ccc(N[C@H](CCN5CCOCC5)CSc5ccccc5)c(S(=O)(=O)C(F)(F)F)c4)cc3)CC2)C1 | . | 45µM* | . | . | 40µM* | ? | 67* | ? | Pol kappa inh-2=?
O=C(O)c1cccc(-c2ccc(/C=C3/SC(=Nc4ccccc4)N(Cc4cccnc4)C3=O)o2)c1 | ? | ? | 7.1µM* | ? | ? | ? | 38* | 43* | TbPGK inh=6.5µM*;Pol kappa inh-2=21*
CCc1nn2c(=O)cc(COc3ccc(/C=C4\C(=N)N5N=C(CC(C)C)SC5=NC4=O)cc3)nc2s1 | -15%[11.6 µM] | -35% | ? | ? | ? | -16% | 75* | 76*
COC(=O)[C@H](C)[C@H](CC(C)C)NC(=O)[C@H](C)[C@H](CC(C)C)NC(=O)c1ccccn1 | . | -8% | . | . | 12% | 1% | . | .
COc1ccc(N(CC(=O)NCCSCc2ccco2)S(=O)(=O)c2ccccc2)cc1 | -7% | -7% | -3% | -11% | 38% | -10% | . | .
Cc1cc(Br)cc(C)c1NC(=O)c1sc2ncn(Cc3cccc(F)c3)c(=O)c2c1C | . | -2%[60.1 µM] | -11% | 7% | 11% | 0% | . | .
COc1cccc(CNCCSc2nnnn2C)c1OCc1ccc(Cl)cc1Cl | . | -11% | -11% | -25% | -17% | -8% | . | . | TbPGK inh=0%
CC(C)c1nnc(NC(=O)c2nc(S(=O)(=O)Cc3ccccc3F)ncc2Cl)s1 | 26% | 10% | -5% | 6% | ? | -3% | . | .
Nc1nc(N2CCN(C(=O)c3ccco3)CC2)nc2ccc(Br)cc12 | -5% | -1% | -22% | -10% | 0% | -35% | . | . | TbPGK inh=?
SMILES | WRN helicase inh | Pol kappa inh-1 | Pol eta inh-1 | Pol beta inh | Pol iota inh | FEN1 inh | POLI cherry-pick | Pol eta inh-2 | others
CN(C)S(=O)(=O)c1cc(NC(=O)COC(=O)/C=C/c2ccco2)ccc1Cl | ? | 32µM* | 25µM* | ? | ? | ? | . | 67* | TbPGK inh=-26%
O=C(N/N=C/c1cc(Br)c(Br)o1)c1ccc2c(c1)OCCO2 | ? | ? | 13µM* | 8.9µM* | ? | -22% | ? | 30*
COc1ccc(NC(=O)C2CCN(S(=O)(=O)c3c(C)noc3/C=C/c3ccco3)CC2)cc1 | . | ? | 32µM* | 25µM* | ? | 6% | 24* | 27* | TbPGK inh=10µM*;Pol kappa inh-2=12*
Cc1ccnc2nc(C(=O)Nc3nc(-c4ccccn4)cs3)nn12 | ? | ? | 79µM* | 11µM* | 50µM* | ? | 67* | 85*
CC(=C\C(=O)O)/C(=C/c1ccc(C)o1)C(=O)O | -18%[11.6 µM] | ? | 7.9µM* | 20µM* | ? | 7% | 34* | 21*
O=[N+]([O-])c1ccc(C=C2c3ccccc3-c3ccccc32)cc1 | . | 13% | . | . | -1% | 21% | . | .
COC(=O)c1cc(NC(=O)c2sc3ncn(Cc4cccc(F)c4)c(=O)c3c2C)cc(C(=O)OC)c1 | . | -15%[60.1 µM] | -12% | -19% | 28% | -6% | . | .
Cc1c(Cc2ccccc2)c(=O)oc2cc(O)ccc12 | -8% | -21% | -1% | -25% | 10% | -8% | . | .
COc1cccc(NC(=O)CN(C)C(=O)c2cc(-c3ccco3)nc3ccccc23)c1 | -16%[11.6 µM] | ? | ? | . | 35µM* | -23% | 38* | 30*

Compound activity from PubChem.
